An excerpt weighted towards active compounds, which were near 4.1% of everything screened.
LEDGF integ inh – blocks HIV-1 LEDGF/p75-dependent DNA integration. TR-FRET IN-LEDGF/p75 DNA integration, Eu/Cy5. inhibition, % at 3.7 µM. hit rate 0.64% among 370,000. AID 743269;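 active = inhibition above the screen-wide mean plus 3 SD, cut at about 13% in these data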;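 also: signal is the Cy5 over europium emission ratio at 671 and 618 nm; 0% = plate median of compound wells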
rCAG RNA binder – molecules binding r(CAG) RNA repeats; r(CAG) RNA repeat, TO-PRO-1 dye displacement fluorescence; inhibition, % at 3 µM; hit rate 1.3% among 370,000;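 active = inhibition above the plate cutoff, the mean of all test compounds on that plate plus 3 SD, cut at about 35% in these data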;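 also: 0% = DMSO alone and 100% = 100 µM mitoxantrone as full dye displacement; higher means more dye released from RNA so lower well fluorescence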
ABHD5 PLIN5 PPI – inhibitors of human ABHD5-perilipin-5 interaction; Q00G26+Q8WTS1; Split G. princeps luciferase complementation, luminescence, 4 h; inhibition, % at 4 µM; hit rate 0.78% among 360,000;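 active = inhibition above the mean inhibition across every tested compound plus 3 SD, cut at about 22% in these data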;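 also: 0% = DMSO only wells and the 100% control is not disclosed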
UHRF1 binding – UHRF1 methyl-DNA binding inhibition; Q96T88; UHRF1 binding to methylated oligo, TR-FRET; inhibition, % at 4.4 µM; hit rate 0.75% among 370,000; AID 687016; in the data active = inhibition above about 21%;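 also: UHRF1 SRA domain binding a hemimethylated CpG hairpin DNA probe; 0% = median of test compound wells and 100% = reference inhibitor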
MBD2 inh – blocks human MBD2 binding to methylated DNA; AID 686964; TR-FRET, MBD2 binding to methylated oligonucleotide; hit rate 0.31% among 370,000; inhibition, % at 4.4 µM; Q9UBB5; in the data active = inhibition above about 13%
Target sequence (Q9UBB5 whole entry, looked up): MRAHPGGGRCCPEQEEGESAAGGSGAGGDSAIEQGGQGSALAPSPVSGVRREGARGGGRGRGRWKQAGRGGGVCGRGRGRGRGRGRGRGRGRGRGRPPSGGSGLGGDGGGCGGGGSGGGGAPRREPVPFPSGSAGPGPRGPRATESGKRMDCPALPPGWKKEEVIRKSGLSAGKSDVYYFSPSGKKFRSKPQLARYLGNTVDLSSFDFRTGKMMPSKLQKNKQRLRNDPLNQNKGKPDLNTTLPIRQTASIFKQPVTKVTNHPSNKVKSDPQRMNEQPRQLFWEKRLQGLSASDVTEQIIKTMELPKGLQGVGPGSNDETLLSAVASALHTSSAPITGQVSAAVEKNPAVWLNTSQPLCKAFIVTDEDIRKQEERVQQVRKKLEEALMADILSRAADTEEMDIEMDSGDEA
PRMT1 inh – inhibitors of human PRMT1 | hit rate 1.3% among 370,000 | AID 652257 | recombinant PRMT1, activity-based probe fluorescence polarization | Q99873 | inhibition, % at 2.79 µM;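 active = inhibition above about 21% made by adding two undisclosed values, limit read from the data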
PRMT1 inh conf – confirmation of human PRMT1 inhibitors | inhibition, % at 2.79 µM | shares compounds with PRMT1 inh | hit rate 42% among 3,300 | recombinant His-PRMT1, activity-based probe fluorescence polarization;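 active = mean inhibition across replicates above the hit cutoff derived for the earlier primary screen, cut at about 22% in these data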
UHRF1 DNA bind – UHRF1 methyl-oligo binding inhibition as MBD2 counter-screen | shares compounds with MBD2 inh | UHRF1 binding to methylated oligonucleotide, TR-FRET | inhibition, % at 4.4 µM | hit rate 25% among 1,000 | AID 720530; in the data active = inhibition above about 21%;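 also: UHRF1 SRA domain binding a labeled hemimethylated CpG hairpin DNA; 0% = vehicle only and 100% = reference inhibitor with vehicle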
MBD2 confirm – confirmation of human MBD2-DBD methylated oligonucleotide binding inhibitors. shares compounds with MBD2 inh. inhibition, % at 4.4 µM. TR-FRET MBD2-DBD binding to methylated oligonucleotide. hit rate 26% among 1,000
IN multimer up – counter-screen for LEDGF/p75 integration inhibitors: HIV-1 integrase multimerization activators; AID 1053131; TR-FRET HIV-1 integrase multimerization, biochemical; activation, % at 7.7 µM; hit rate 17% among 2,000; shares compounds with LEDGF integ inh; in the data active = activation above about 8.9%
TRFRET interf – optically interferes with TR-FRET readout in LEDGF counter-screen; shares compounds with LEDGF integ inh; TR-FRET optical interference counterscreen, HIV-1 IN multimerization; inhibition, % at 7.7 µM; 2,000 tested, under 10 active;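 active = inhibition above the mean over all tested compounds plus 3 SD, which no compound reached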;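 also: 0% = integrase with antibodies and DMSO and 100% = antibodies without integrase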
LEDGF integ conf – LEDGF/p75-dependent HIV-1 integration inhibition, confirmation; shares compounds with LEDGF integ inh; TR-FRET LEDGF/p75-dependent HIV-1 integration, biochemical; inhibition, % at 3.7 µM; hit rate 36% among 2,000; AID 1053136
Starred values were filed as active, the others as inactive; . = not tested or not shown. Rule as the data show it, unless noted: active = inhibition above about 14%; inactive = the rest.

SMILES	LEDGF integ inh	rCAG RNA binder	ABHD5 PLIN5 PPI	UHRF1 binding	MBD2 inh	PRMT1 inh	PRMT1 inh conf	IN multimer up	TRFRET interf	LEDGF integ conf	others
CC(=O)c1ccc(NC(=O)C(C)OC(=O)/C=C/c2ccco2)cc1 (centres undefined)	19*	21	6	6	-8	31*	1	1	-6	3
Cc1ccc(C)n1-c1sc2c(c1C(=O)O)CCCC2	25*	35*	-2	46*	12	27*	1	1	-3	25*
CCCCN1CCS(=O)(=O)N(Cc2cn(Cc3ccc(C)cc3)nn2)C(C(=O)OC)C1 (centres undefined)	8	-1	.	-3	-6	-5	.	.	.	.
Cc1ccc(C)c(NC(=O)c2cccc3c2-c2ccccc2C3=O)c1	-10	6	.	-1	2	-3	.	.	.	.
O=C(O)COc1ccccc1C=NNC(=O)Cc1cc(=O)[nH][nH]1	-3	7	.	4	-2	3	.	.	.	.
CC1OC2CC(=O)OC2C2=C1C(=O)c1c(O)cccc1C2=O (centres undefined)	19*	4	101*	18	-2	90*	73*	-1	3	41*
Cc1ccc(N2C(=O)CC(Sc3cccs3)C2=O)cc1 (centres undefined)	-6	-2	-1	4	3	66*	51*	.	.	.
Nc1nc(-c2ccco2)c(-c2ccco2)s1	30*	12	20	8	2	40*	4	8.9*	-45	19*
CCOC(=O)c1cccc(NC(=O)CN(C)S(=O)(=O)c2ccco2)c1	3	-2	.	2	-2	4	.	.	.	.
Cc1cc(O)c(N=Cc2cc3c(cc2[N+](=O)[O-])OCO3)cc1C	19*	7	10	0	-2	25*	22*	6	-30	6
CCOC(=S)SCC(=O)Nc1nc(-c2ccc(Br)cc2)cs1	1	9	-2	-1	6	11	.	.	.	.
CCN(CC)Cc1cc(O)c(CN(CC)CC)cc1O	64*	17	11	52*	17*	30*	76*	4	-22	57*	UHRF1 DNA bind=3;MBD2 confirm=-1
CCN1CCCC1CNC(=O)Cn1nc(C)n2c(cc3cc(F)ccc32)c1=O (centres undefined)	19*	2	5	16	11	33*	2	3	-9	-2
O=C1CC(SC(=S)C2CCCC2=O)C(=O)N1 (centres undefined)	24*	19	-30	54*	17*	64*	82*	7	-37	22*
CC(C)(C)C(=O)/C=C/Nc1ccccc1O	15*	4	-1	-10	-19	26*	8	3	-10	1
COc1ccccc1Cc1c(-c2ccco2)nc2ccc(Cl)cn12	5	18	27*	7	-1	28*	13	.	.	.
Cc1ccc(C)c(-n2c3nc(=O)[nH]c(=O)c-3cc3cc([N+](=O)[O-])ccc32)c1	21*	2	16	10	-4	26*	6	-3	10	21*
Cc1n[nH]c(=S)n(NC(=O)/C=C/C(=O)Nn2c(=S)[nH]nc(C)c2=O)c1=O	14*	17	4	41*	15*	29*	30*	8	-42	29*	UHRF1 DNA bind=16;MBD2 confirm=9
CCCOc1ccc(Cc2nn3c(=O)/c(=C/c4ccco4)sc3nc2=O)cc1	27*	30	4	23*	3	33*	7	4	-15	15*
C[n+]1c2cc(N)ccc2cc2ccc(N)cc21	40*	-75	-22	-322	0	147*	142*	20*	-70	45*
Cc1cccc2nc(CSCc3ccco3)cn12	16*	8	-5	5	-1	27*	15	-2	10	13
NC(=O)CSc1nc2scc(-c3ccco3)c2c(=O)n1-c1ccccc1	17*	12	49*	3	1	76*	9	-1	3	5
COC(=O)[C@]12C[C@H](CC(=O)N3CCSCC3)C(=O)N(Cc3ccccc3)C1=C[C@H](C(C)C)O[C@@H]2C1CC1	5	1	.	0	5	3	.	.	.	.
COc1ccc(CNC(=O)O[C@H]2CC[C@@]34CCCN3C(=O)CCC[C@H]4[C@H]2C)cc1OC	-2	.	.	-2	3	-2	.	.	.	.
COC(=O)C(C)Sc1n[nH]c(=S)s1 (centres undefined)	2	1	-14	-3	-6	35*	3	.	.	.
SMILES	LEDGF integ inh	rCAG RNA binder	ABHD5 PLIN5 PPI	UHRF1 binding	MBD2 inh	PRMT1 inh	PRMT1 inh conf	IN multimer up	TRFRET interf	LEDGF integ conf	others
COC(=O)[C@]1(C#N)CC(=O)N(C)[C@@H]1c1ccccc1	10	3	.	-1	0	-10	.	.	.	.
COC(=O)CC#C[C@H](C)[C@@H](NS(C)(=O)=O)C(C)(C)COCc1ccccc1	-1	1	.	0	-2	0	.	.	.	.
O=C(CSc1nnc(-c2ccccc2)n1-c1ccc(Cl)cc1)c1ccc(Cl)cc1	-2	6	.	-2	0	-1	.	.	.	.
Brc1ccc(-c2nn3c(-c4ccco4)nnc3s2)o1	15*	19	5	22*	6	53*	15	9.3*	-47	30*
Cc1ccc(C(=O)N/C(=C\c2ccc(-c3cccc([N+](=O)[O-])c3)o2)C(=O)NCCCN(C)C)cc1	-3	13	9	-2	-5	0	.	.	.	.
CC(=O)N1c2ccccc2N=C(c2ccc(C(F)(F)F)cc2)C1C(=O)NC1CCCC1 (centres undefined)	5	1	1	0	2	-3	.	.	.	.
Cn1c(CNc2ccc(O)cc2)nc2ccccc21	16*	-19	0	7	-6	39*	-3	5	-20	-2
O=C(/C(=C(\[O-])c1ccccc1)[n+]1ccc2ccccc2c1)c1ccccc1	-2	7	3	-8	-2	-2	.	.	.	.
C=CCNc1cccc2c1S(=O)(=O)N[C@H](CC(C)C)CO2	-3	1	.	2	-8	2	.	.	.	.
CCC1CCc2sc(C(=O)OCC(=O)N(CCOC)c3c(N)n(Cc4ccccc4)c(=O)[nH]c3=O)cc2C1 (centres undefined)	0	9	4	-1	-2	3	.	.	.	.
